Measurements reported in the supplement of paper PMC11417369.
Whole data set: some 25,000 sequences, median “ln(normalized median fluorescence intensity)” near 9.7, cut for the highest 2% near 11. The sample holds the highest values, similar sequences and a random draw of the others, so the mix is not that of the screen.

test system: PfAP2-HC AP2 domain (GST-tagged); assay: gcPBM binding intensity (ln(normalized median fluorescence intensity)); higher = stronger DNA binding
Summary of the method: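 GST-tagged P. falciparum DNA-binding domains produced in E. coli were incubated for 1 h on an Agilent 4 × 180k array of primer-extended double-stranded 36-bp intergenic genomic probes with negative controls. Binding intensity is the highest Masliner-normalised natural-log median intensity across replicate spots of either probe orientation, with bound protein detected by Alexa488 anti-GST antibody at 488 nm.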

| Sequence | gcPBM binding intensity (ln) |
| --- | --- |
| AATTTTTTTTAATGATGTACTTTTTGAAAATAAACT [XGTACX_site4221] | 9.31 |
| AACAAATACAGACACACACACACACTAATAAAAAAA [CACACA_site8067] | 11.6 |
| AAATATAAAGTGCACACACACAAAAAAAGAAAAAAA [CACACA_site6452] | 10.2 |
| TATATATATATATATACACACACACCCATATATATA [CACACA_site8812] | 10.3 |
| AATAAGCATAGACACACACACAAAAAAAAAAAAAAA [CACACA_site6476] | 10.1 |
| TATATATAGAAACACACACACATATATATATATATA [CACACA_site773] | 10.5 |
| TCAAAGCACAGATACACACACATATATATATATATA [CACACA_site287] | 10.1 |
| AATAAAAAAAAACGCACACACAAATATATTCCATTC [CACACA_site1224] | 10.4 |
| GATGAATAAATCAAAGCACACATACACCCACATATA [CACACA_site7986] | 11.2 |
| GAAAATTTATATTGCACACATAGGGAATAAAAAAAA [CACACA_site2146] | 9.99 |
| ATATTACACATATATGCACACATTGTAGTTATTTAT [CACACA_site8843] | 9.99 |
| AAAAAGAAAATATATACACACCAAAAAAAAAAAAAA [CACACA_site5698] | 9.75 |
| CAGGCACTAATAAACACACACATATAAATATAAATA [CACACA_site6320] | 10.1 |
| GTATGTATAATATACACACTCACAAGCATTCAAATA [CACACA_site267] | 9.76 |
| ATAATCCTTGGACACACACACACACTAGTAAATAAA [CACACA_site4423] | 11.3 |
| ACGTTTTATTTTTATTGTACTCACATTGAAATGAAT [XGTACX_site6094] | 10 |
| AAGACACAAAAACACACACACATACATACATACATA [CACACA_site454] | 10.3 |
| TATACAGACAGACACACACACATATATATATATATA [CACACA_site1734] | 10.2 |
| ATATTTATTTATAATTGTACTAATAATATATTTTAA [XGTACX_site587] | 9.51 |
| ATTAAAATATAAGTCACACATATATATATATATATA [CACACA_site6145] | 9.51 |
| TAATAGAATATGATGGTGCAGCAGTCTTATTTTTCA | 9.61 |
| TTATATATTTTTAGGTGTACTTTTTTTTTTTTTTTT [XGTACX_site8164] | 9.54 |

| Sequence | gcPBM binding intensity (ln) |
| --- | --- |
| TACAGACAGAAACACACACACACGCATAAAAAAAAA [CACACA_site1514] | 10.5 |
| CATATACACCAACACACACACACACCCACAAAAAAA [CACACA_site496] | 11.3 |
| TTATGTTGTAAATACACACATACATATACATACACA [CACACA_site733] | 9.91 |
| AGAGATATAAGAAAAGCACACACACCCAAAAAAAAA [CACACA_site8917] | 10.5 |
| TTATTTATTCTATGTGCATGTTATTTTTTTTTTTCG [TGCATGCA_site262] | 9.73 |
| ATATATTGATATATGTGTACATAGCTTATTTCATTT [XGTACX_site1800] | 9.74 |
| AAAATGAACAAACACACACACATATATATATATATA [CACACA_site2403] | 11.2 |
| ATTCTTTTAAACAGTACACACACACCGATATATATA [CACACA_site8213] | 10.7 |
| TAAAGAGTCATGTGGTGTACCTGCTTCACCACATAT [XGTACX_site1288] | 9.4 |
| TTTTTTTTTCTCCATACACACTTGATAAAACTTTTT [CACACA_site4512] | 9.64 |
| AAAAAAAAAAAAAACACACACACATAGACCTCCAAT [CACACA_site3563] | 11.3 |
| AATAGTACAAAAAAAAAAAAAAAAAAAAAAAAAAAA [CACACA_negctrl_site1376] | 8.9 |
| AAATACTTATTCGTGGTGCAACAATTTTAAAAATTA | 9.49 |
| TTCTTTAAAATATTATGTACACATTGCGAACAGTTT [XGTACX_site5418] | 9.76 |
| AATTTAACCACTAAAAGTACACACATATATACATAT [XGTACX_site8352] | 10.1 |
| TGATAAATATGGAGCACACACACATAAACATACATA [CACACA_site420] | 10.4 |
| AAAAAAAAAAAAAAAAGTACTAATTGAATATTAAAC [XGTACX_site3383] | 9.44 |
| CACAGACACGGACACACACACATATATAATATATAT [CACACA_site4495] | 10.8 |
| AACTTGTATTTATACACACACACACTGTCTTTTTTT [CACACA_site7009] | 10.5 |
| CATACCTATAGACACACACACACACGCACGCACAAA [CACACA_site6374] | 10.4 |
| TACATATACAGACACACACACACACCCCCACAAAAA [CACACA_site495] | 10.8 |
| AATATATACATATATACACACACATATATATATATA [CACACA_site8907] | 10.2 |

| Sequence | gcPBM binding intensity (ln) |
| --- | --- |
| AATATTATATTTTATTGTACTAATAAAAATATATGC [XGTACX_site5435] | 9.43 |
| AGAGAGAAAGCTATAACATGCAACAATTTTTAGAAA [TGCATGCA_site95] | 9.63 |
| CATACACAGAAACACACACACATATATATATATATA [CACACA_site4519] | 10.2 |
| ACAAAAAAAATAAGCACACATATATATATATATATA [CACACA_site816] | 9.91 |
| TTTCCTTACCCTTTCCTGGTGTAGAAATTATACTCT [TGCATGCA_negctrl_site116] | 9.61 |
| ATATATAACGGGCACACACACATTTACGTATGAATA [CACACA_site1833] | 11.1 |
| TATTTTTTTCTTACTACACACATATATATGCTTTCC [CACACA_site4058] | 10 |
| CATACATAGAAACACACACACACACCCACCCACAAA [CACACA_site494] | 10.6 |
| AAAAAAAAAAAAAAAAAAAAAAAAAAAATACGAAAG [GTGCAC_negctrl_site729] | 9.46 |
| AGGATACACGGACACACACACATATATATATATATA [CACACA_site4654] | 10.6 |
| TTGTGATTATATAATCGTACATAATTTTAATCACAC [XGTACX_site398] | 9.58 |
| ATGTTAAACAAATCTATACACACGTATATGACAAAA [CACACA_site1783] | 9.71 |
| ACATAAATATATGACACACACACATATTATATATAT [CACACA_site3065] | 11.1 |
| TATACAATATAAAATACACACGCACCCAAAAAAAAA [CACACA_site9174] | 10.3 |
| ATGATATATAGACACACACACATATTTATATACATT [CACACA_site6404] | 10.9 |
| AATGATCATAAATACACACACACAAAAAAAAAAAAA [CACACA_site6072] | 10.3 |
| ATAATATGAAAACACACACACACACTAATAAAAAAA [CACACA_site8617] | 11.5 |
| CCCTTTTTTTTTTAATGTACATATAATTATATATTT [XGTACX_site8568] | 9.88 |
| AAAAAAAAAAATATAACACACAACAAAAAAATATAT [CACACA_site1753] | 10.4 |
| TATAATAATACTTATTGTACGATTAGCTTAATTCGT [XGTACX_site15] | 9.51 |
| TACGTAAAAATAATACGTACATATATTTATAGAAAA [XGTACX_site4959] | 9.71 |
| CAAATACATGGACACACACACATATACAGATATATA [CACACA_site5854] | 10.9 |

| Sequence | gcPBM binding intensity (ln) |
| --- | --- |
| AATAGAATAATCCTTACACACACACCCACACGAATA [CACACA_site8053] | 10.4 |
| AAATATAAAAATAGCACACATATATACATATATATA [CACACA_site56] | 9.88 |
| TATTTTTAATATTTTGCATGCAGTATTTTATAAAAT [TGCATGCA_site250] | 9.52 |
| CCATAAAAAGGATACACACACACACCGACATATATA [CACACA_site4653] | 10.9 |
| TTTTTTAAAAAAGTTTTCTGTATTTATATATATATA [CACACA_negctrl_site31] | 9.48 |
| AAACTTGACAGACACACACACACATATATAAAAAAA [CACACA_site757] | 10.4 |
| ATTAATTATATATATACACACACATACACCCAAATA [CACACA_site9126] | 10.3 |
| TATACATACATACATACACACACACCGATATATATA [CACACA_site7896] | 10.2 |
| TTTATTAAGAAACACACACACACACCCAAAATAAAA [CACACA_site242] | 10.5 |
| ACCATACATACATACACACACACACCCATATATATA [CACACA_site2917] | 10.6 |
| TACATACAGAAACACACACACACATATATATATATA [CACACA_site2919] | 11.1 |
| TAATAAATAAGACACACACACATATATATATATTAT [CACACA_site1389] | 10.3 |
| AAGGATATAACATACACACACACACCCATATATATA [CACACA_site4142] | 11.1 |
| AGATACAAGCACTATAGTACACATACTAAAAATATA [XGTACX_site5849] | 9.73 |
| AAAAAAAAAAAACACACACACACAAATATATAAAAA [CACACA_site1171] | 10.6 |
| AACACGCGCGGACACACACACACACCCACATATATA [CACACA_site5252] | 11.3 |
| TGCAGTCTGGAGAAAAGTACACAGTATCTGGTAGCT [XGTACX_site2013] | 9.58 |
| ACACAAAAAATAAAAATATATATATATTATATATAT [CACACA_negctrl_site1489] | 9.75 |
| AAAACAGACAAACACACACACACATATATATATATA [CACACA_site3393] | 10.6 |
| TTAATTACATGTAATTGTACTTAATTATAAGACATT [XGTACX_site464] | 9.52 |
| AAAAAAAAAAAAAAAACACACATACACCCAGACACA [CACACA_site5807] | 11.3 |
| GGTATATTAAAATAGGTGCATAAAACTAAGAGAAAA [GTGCAC_site9781] | 9.73 |
